The source of these data is PubChem BioAssay.

Structures are written as SMILES. Records with an inconclusive call do not appear. Calls of active or inactive are those of the source.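 Rule for the calls, unless noted: active = compounds killing one labelled cell type while sparing the other, by normalised counts and ratio limits, not self-fluorescent; inactive = the rest.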

Assay [1] is described as follows: EMT-state selective cytotoxicity in co-culture – imaging, PC-3E GFP, TEM4-18 mCherry, primary screen (AID 1345086).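 For all read-outs here: cells exposed to compound for 72 h before imaging.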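 For red/green cell ratio (normalised): normalised mesenchymal count divided by normalised epithelial count so high means epithelial killing.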 To be noted: PC-3E GFP / TEM4-18 mCherry co-culture, imaging cell counts, at 1 µM; for red/green cell ratio (normalised): actives lie on both sides, counts scaled to control wells, 1 = unselective.
Assay [2] concerns Aerobactin synthetase IucA (Klebsiella pneumoniae). Nature of the assay: inhibition of K. pneumoniae IucA enzyme – biochemical, Tocris library, absorbance (AID 1345561; call rule not given here;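 note: 100% = enzyme without compound and 0% = no enzyme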). To be noted: purified IucA enzyme assay, absorbance (OD) read-out; stronger effect = lower value;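 tested at 8 µM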.
Assay [3] in a line: viability loss in pontine glioma line – cell-based, SU-DIPG-XVII, MIPE5.0, CellTiter-Glo, qHTS, dose response (AID 1347060; cut-off not given, nearly all actives have AC50 up to about 26 µM;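 for AC50: cells exposed to compound for 48 hours before viability readout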). The note with it: CellTiter-Glo ATP luminescence. For orientation: Cellular ATP, detected with luciferase, serves as a proxy for viable cell number.
Assay [4] is described as follows: viability loss in pontine glioma line – cell-based, SU-DIPG-XIII, MIPE4.0, CellTiter-Glo, qHTS, dose response (AID 1347061; cut-off not given, nearly all actives have AC50 up to about 37 µM;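 note: cells exposed to compound for 48 hours before readout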). The note with it: CellTiter-Glo ATP luminescence.
A short description of assay [5]: viability loss in pontine glioma line – cell-based, JHH-DIPG-1, MIPE4.0, CellTiter-Glo, qHTS, dose response (AID 1347062; cut-off not given, nearly all actives have AC50 up to about 27 µM;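 for AC50: cells exposed to compound for two days before readout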). To be noted: JHH-DIPG-1 viability, CellTiter-Glo ATP luminescence.
Assay [6] can be described thus: viability loss in pontine glioma line – cell-based, SU-DIPG-XIII, MIPE5.0, CellTiter-Glo, qHTS, dose response (AID 1347064; cut-off not given, nearly all actives have AC50 up to about 23 µM;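 for AC50: cells exposed to compound for 48 hours before the viability read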). To be noted: CellTiter-Glo ATP luminescence.
Assay [7] in a line: viability loss in pontine glioma line – cell-based, SU-DIPG-IV, MIPE4.0, CellTiter-Glo, qHTS, dose response (AID 1347063; cut-off not given, nearly all actives have AC50 up to about 30 µM;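 note: compound exposure lasted 48 hours before the viability readout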). To be noted: CellTiter-Glo ATP luminescence.
Where [8] appears, read: measured here: epithelial PC-3E GFP cell survival.
Setting [9] is: measured here: mesenchymal TEM4-18 mCherry cell survival.

By remaining activity is commonly meant the signal under treatment as a percentage of the control signal. `CCCCNc1c(C(=O)OCC)c(C)nc2c1cnn2CC`: the red/green cell ratio (normalised) in assay [1] is 1.16 (inactive). In addition, the normalised cell number in assay [1] (setting [8]) was 0.85; in assay [1] (setting [9]), 0.98. For the same compound, in assay [2], the remaining activity is 94.8% (inactive).

As for `CS(=O)(=O)Nc1ccc([N+](=O)[O-])cc1Oc1ccccc1`, the red/green cell ratio (normalised) in assay [1] was 0.96 (inactive). Further, the normalised cell number in assay [1] (setting [8]) is 1.05; in assay [1] (setting [9]), 1.01. Further, the remaining activity in assay [2] is 111% (inactive). The result in assay [3], in assay [4], in assay [5] and in assay [6] was inactive.

With `COc1ccc(CCN2CCC(Nc3nc4ccccc4n3Cc3ccc(F)cc3)CC2)cc1`, the red/green cell ratio (normalised) in assay [1] is 1.02 (inactive). For the same compound, the normalised cell number in assay [1] (setting [8]) was 1.09; in assay [1] (setting [9]), 1.11. For the same compound, the remaining activity in assay [2] was 97.7% (inactive).

`CC1=NN(c2ccccc2)C(=O)C1`: the red/green cell ratio (normalised) in assay [1] is 0.88 (inactive). Further, the results for the normalised cell number in assay [1] (setting [8]) and in assay [1] (setting [9]) were 1.15 and 1.01, respectively. Also, the remaining activity in assay [2] is 85.6% (inactive). The compound was called inactive in assay [3], in assay [4], in assay [5], in assay [7] and in assay [6].

Regarding `CCN(CC)CCOCCOC(=O)C1(c2ccccc2)CCCC1`, the red/green cell ratio (normalised) in assay [1] was 1.27 (inactive). Also, the normalised cell number in assay [1] (setting [8]) was found to be 1; in assay [1] (setting [9]), 1.28. Moreover, the remaining activity in assay [2] is 92.5% (inactive).

Take `NC(N)=NC(=O)Cc1c(Cl)cccc1Cl`: the red/green cell ratio (normalised) in assay [1] is 0.93 (inactive). Besides, the normalised cell number in assay [1] (setting [8]) was determined as 1.04; in assay [1] (setting [9]), 0.96. The remaining activity in assay [2] was 114% (inactive).

Consider `COc1ccc(CN(CCN(C)C)c2ccccn2)cc1`, for which, in assay [1], the red/green cell ratio (normalised) was 1.1 (inactive). The normalised cell number in assay [1] (setting [8]) came to 1.02; in assay [1] (setting [9]) it was 1.12. Also, in assay [2], the remaining activity is 118% (inactive).

Take `CN1CCC[C@@H]1CCO[C@](C)(c1ccccc1)c1ccc(Cl)cc1`: the red/green cell ratio (normalised) in assay [1] is 1.23 (inactive). Also, the normalised cell number is 1.06 in assay [1] (setting [8]) and 1.3 in assay [1] (setting [9]). Further, the remaining activity in assay [2] is 109% (inactive). The compound was called inactive in assay [4].

`CC(C)(Oc1ccc(Cl)cc1)C(=O)O`: the red/green cell ratio (normalised) in assay [1] was 0.77 (inactive). Besides, the normalised cell number in assay [1] (setting [8]) was determined as 1.11; in assay [1] (setting [9]), 0.86. Moreover, the remaining activity in assay [2] was 92.9% (inactive).

As for `COc1ccc2[nH]cc(CCNC(C)=O)c2c1`, the red/green cell ratio (normalised) in assay [1] is 1.02 (inactive). The normalised cell number in assay [1] (setting [8]) stood at 0.84; in assay [1] (setting [9]), 0.86. Besides, the remaining activity in assay [2] is 102% (inactive). Moreover, the compound was called inactive in assay [3], in assay [4], in assay [5] and in assay [6].

For the compound `O=C(c1ccc(F)cc1)C1CCN(CCn2c(=O)[nH]c3ccccc3c2=O)CC1`, the red/green cell ratio (normalised) in assay [1] was 0.88 (inactive). The normalised cell number was 0.99 in assay [1] (setting [8]) and 0.88 in assay [1] (setting [9]). Besides, the remaining activity in assay [2] was 124% (inactive). The compound was classed as inactive in assay [4], in assay [5] and in assay [7].

As a reminder, the AC50 is the midpoint of the concentration-response curve, whichever way the signal moves. Regarding `COC(=O)Nc1nc2ccc(S(=O)c3ccccc3)cc2[nH]1` (stereo not given), the red/green cell ratio (normalised) in assay [1] is 0.97 (inactive). In addition, the normalised cell number in assay [1] (setting [8]) is 0.97; in assay [1] (setting [9]), 0.95. In assay [3], the AC50 is 18.6 µM (active).

For the compound `COc1cc(C(=O)OCCCN2CCCN(CCCOC(=O)c3cc(OC)c(OC)c(OC)c3)CC2)cc(OC)c1OC`, the red/green cell ratio (normalised) in assay [1] was 1.21 (inactive). Moreover, the normalised cell number in assay [1] (setting [8]) was 0.76; in assay [1] (setting [9]) it was 0.92. Moreover, the remaining activity in assay [2] is 90.6% (inactive).

In the case of `O=C1CCc2cc(OCCCCc3nnnn3C3CCCCC3)ccc2N1`, in assay [1], the red/green cell ratio (normalised) was 1.09 (inactive). For the same compound, the normalised cell number in assay [1] (setting [8]) is 0.86; in assay [1] (setting [9]), 0.94. In assay [2], the remaining activity was 118% (inactive). Further, the result in assay [3], in assay [4], in assay [5], in assay [7] and in assay [6] was inactive.

For the compound `CCOC(=O)C1=C[C@]2(CC)CCCN3CCc4c(n1c1ccccc41)[C@@H]32`, the red/green cell ratio (normalised) in assay [1] is 0.75 (inactive). Also, the normalised cell number in assay [1] (setting [8]) was determined as 1.28; in assay [1] (setting [9]), 0.96. The remaining activity in assay [2] was 107% (inactive). In addition, the AC50 in assay [4] was 26.4 µM (active); in assay [5], 11.8 µM (active); in assay [7], 16.6 µM (active).

As for `Cc1scc2c1N(C(=O)CN1CCN(C)CC1)c1ccccc1NC2=O`, the red/green cell ratio (normalised) in assay [1] is 1.05 (inactive). Moreover, the normalised cell number in assay [1] (setting [8]) turned out to be 0.88; in assay [1] (setting [9]), 0.92. Further, the remaining activity in assay [2] is 94.5% (inactive).

On to `COC(=O)Nc1nc2ccc(C(=O)c3cccs3)cc2[nH]1`, for which the red/green cell ratio (normalised) in assay [1] was 1.09 (inactive). Moreover, the normalised cell number in assay [1] (setting [8]) came to 0.15; in assay [1] (setting [9]) it was 0.17. Further, in assay [2], the remaining activity is 122% (inactive). In addition, the AC50 was 0.148 µM (active) in assay [3] and 0.833 µM (active) in assay [6].

Regarding `O=C(O)CN1C(=O)c2cccc3cccc(c23)C1=O`, the red/green cell ratio (normalised) in assay [1] is 1.28 (inactive). Moreover, the normalised cell number worked out at 1 in assay [1] (setting [8]) and 1.28 in assay [1] (setting [9]). Besides, the remaining activity in assay [2] is 110% (inactive).

Turning to `CCCOc1ccccc1-c1nc2n[nH]nc2c(=O)[nH]1`, the red/green cell ratio (normalised) in assay [1] was 0.95 (inactive). Further, the normalised cell number amounted to 1.02 in assay [1] (setting [8]) and 0.97 in assay [1] (setting [9]). Further, the remaining activity in assay [2] is 122% (inactive).

For the compound `CSc1ccc2c(c1)C(N1CCN(C)CC1)Cc1ccccc1S2` (stereo not given), the red/green cell ratio (normalised) in assay [1] is 1.1 (inactive). Besides, the normalised cell number in assay [1] (setting [8]) was 0.72; in assay [1] (setting [9]) it was 0.79. Further, in assay [2], the remaining activity was 107% (inactive).

Take `O=c1c(-c2ccc(O)cc2)coc2cc(O)cc(O)c12`: the red/green cell ratio (normalised) in assay [1] is 0.95 (inactive). Also, the normalised cell number is 0.96 in assay [1] (setting [8]) and 0.91 in assay [1] (setting [9]). Moreover, in assay [2], the remaining activity was 121% (inactive). In addition, the compound was called inactive in assay [4], in assay [5], in assay [7] and in assay [6].

Regarding `CC(C)NCC(O)c1ccc2ccccc2c1` (stereo not given), the red/green cell ratio (normalised) in assay [1] was 1.02 (inactive). For the same compound, the normalised cell number was 1.05 in assay [1] (setting [8]) and 1.07 in assay [1] (setting [9]). Also, the remaining activity in assay [2] was 94.1% (inactive).

For `Fc1ccc(C(c2ccc(F)cc2)N2CCN(C/C=C/c3ccccc3)CC2)cc1`, the red/green cell ratio (normalised) in assay [1] was 1.11 (inactive). The normalised cell number came to 0.86 in assay [1] (setting [8]) and 0.95 in assay [1] (setting [9]). The remaining activity in assay [2] is 105% (inactive). Besides, the call in assay [4] was inactive.

For the compound `CCCCCCc1ccc(O)cc1O`, the red/green cell ratio (normalised) in assay [1] is 0.84 (inactive). Further, the normalised cell number was 1.14 in assay [1] (setting [8]) and 0.96 in assay [1] (setting [9]).

As for `CC(=O)Nc1ccc(O)cc1`, the red/green cell ratio (normalised) in assay [1] is 1.05 (inactive). Also, the normalised cell number in assay [1] (setting [8]) worked out at 1.11; in assay [1] (setting [9]), 1.16. Besides, the remaining activity in assay [2] was 121% (inactive). Moreover, the outcome in assay [4] and in assay [5] was inactive.

Regarding `CC1(C)NC(=O)N(c2ccc([N+](=O)[O-])c(C(F)(F)F)c2)C1=O`, the red/green cell ratio (normalised) in assay [1] was 1.15 (inactive). Besides, the normalised cell number was found to be 1.25 in assay [1] (setting [8]) and 1.43 in assay [1] (setting [9]). For the same compound, the remaining activity in assay [2] was 120% (inactive). The call in assay [5], in assay [7] and in assay [6] was inactive.
